The text below walks through data of PubChem BioAssay (NCATS).

The nature of test [1]: P-glycoprotein substrates identified in KB-8-5-11 adenocarcinoma cell line, qHTS therapeutic library screen (AID 1346987). Note: nearly all actives have a fitted effect of over 65% in size. Note: potency is the fitted concentration of half-maximal effect. The method, boiled down: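 KB-8-5-11: colchicine-selected sub-line of KB-3-1 over-expressing P-gp; assay medium lacked colchicine. 72 h drug exposure at 37 degree C, CellTiter-Glo.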
Test [2] in a line: Primary qHTS for inhibitors of nuclear receptor binding SET domain protein 2 (NSD2) in an isogenic RCH-ACV NSD2 p.E1099K mutant (9B) (AID 1645876). Note: nearly all actives have a fitted effect of over 70% in size. Note: potency is the fitted concentration of half-maximal effect.
Test [3] is described as follows: Primary qHTS for inhibitors of nuclear receptor binding SET domain protein 2 (NSD2) in an RCH-ACV wild type WT cells (2C) (AID 1645877). Note: potency is the fitted concentration of half-maximal effect; nearly all actives have a fitted effect of over 70% in size.
The target of test [4] is Glutathione peroxidase 1 (Homo sapiens) (UniProt P07203). The experiment in a line: Primary qHTS Assay for Inhibitors of Recombinant Selenoprotein Glutathione Peroxidase 1 (GPX1) (AID 1845191). Note: nearly all actives have a fitted effect of over 65% in size. The method, boiled down: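 10 nM GPX1 + cpd, 30 min RT; start w/ 1 mM GSH, 0.5 mM cumene hydroperoxide, 0.5 mM NADPH, 100 nM GR, 0.01% BSA; buffer 50 mM Tris-HCl pH 7.5, 2 mM EDTA, 150 mM NaCl; Fl 340/450, 0 & 15 min.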
Sequence of Glutathione peroxidase 1 (Homo sapiens) (P07203 whole entry, looked up): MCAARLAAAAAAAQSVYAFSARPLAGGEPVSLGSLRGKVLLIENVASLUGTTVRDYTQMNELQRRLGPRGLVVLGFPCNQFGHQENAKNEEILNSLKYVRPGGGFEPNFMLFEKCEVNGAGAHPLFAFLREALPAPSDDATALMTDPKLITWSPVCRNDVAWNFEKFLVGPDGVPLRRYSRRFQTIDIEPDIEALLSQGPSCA

In test [5] the target is Phospholipid hydroperoxide glutathione peroxidase GPX4 (Homo sapiens) (UniProt P36969). Briefly: Primary qHTS Assay for Inhibitors of Recombinant Selenoprotein Glutathione Peroxidase 4 (GPX4) (AID 1845192). Note: potency is the fitted concentration of half-maximal effect; nearly all actives have a fitted effect of over 65% in size. The conditions noted are these: outcome: dose series up to 50 µM unless noted. The method, boiled down:
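NADPH consumption, followed by fluorescence at 340/450 nm between 0 and 15 min, reports GPX4 activity via coupled glutathione reductase (100 nM). Enzyme 200 nM was pre-exposed to compound 30 min; 0.5 mM cumene hydroperoxide and 1 mM GSH served as substrates.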

The nature of test [6]: qHTS drug screen for cell cycle checkpoint inhibitors in PARPi-resistant BRCA-mutant ovarian cancer cell lines. (AID 1963452; calls by dose curve). The conditions noted are these: PEO1/OlaR viability, CellTiter-Glo luminescence, 96 h, stronger effect = lower value. The method in brief: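 PEO1, PEO4 and PEO1/OlaR ovarian cancer cells, 600 per well, exposed 96 h at 37C to a dilution series. Viability read by CellTiter-Glo luminescence, normalized to DMSO and empty wells; activity summarized as Z-AUC.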

The target in test [7] is Atrial natriuretic peptide receptor 1 (Homo sapiens) (UniProt P16066). The experiment in a line: Natriuretic polypeptide receptor (hNpr1) antagonism - Pilot CMLD screen (AID 1347052; calls by dose curve;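 note: HEK293 cells with hNpr1 stimulated by hNppA peptide at 0.1 nM; cGMP level read as GloSensor luciferase luminescence after agonist stimulation; series mostly up to about 9.2 µM; % is set by controls: 0 for no effect and ±100 for the full control effect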).
Sequence of Atrial natriuretic peptide receptor 1 (Homo sapiens) (P16066 whole entry, looked up): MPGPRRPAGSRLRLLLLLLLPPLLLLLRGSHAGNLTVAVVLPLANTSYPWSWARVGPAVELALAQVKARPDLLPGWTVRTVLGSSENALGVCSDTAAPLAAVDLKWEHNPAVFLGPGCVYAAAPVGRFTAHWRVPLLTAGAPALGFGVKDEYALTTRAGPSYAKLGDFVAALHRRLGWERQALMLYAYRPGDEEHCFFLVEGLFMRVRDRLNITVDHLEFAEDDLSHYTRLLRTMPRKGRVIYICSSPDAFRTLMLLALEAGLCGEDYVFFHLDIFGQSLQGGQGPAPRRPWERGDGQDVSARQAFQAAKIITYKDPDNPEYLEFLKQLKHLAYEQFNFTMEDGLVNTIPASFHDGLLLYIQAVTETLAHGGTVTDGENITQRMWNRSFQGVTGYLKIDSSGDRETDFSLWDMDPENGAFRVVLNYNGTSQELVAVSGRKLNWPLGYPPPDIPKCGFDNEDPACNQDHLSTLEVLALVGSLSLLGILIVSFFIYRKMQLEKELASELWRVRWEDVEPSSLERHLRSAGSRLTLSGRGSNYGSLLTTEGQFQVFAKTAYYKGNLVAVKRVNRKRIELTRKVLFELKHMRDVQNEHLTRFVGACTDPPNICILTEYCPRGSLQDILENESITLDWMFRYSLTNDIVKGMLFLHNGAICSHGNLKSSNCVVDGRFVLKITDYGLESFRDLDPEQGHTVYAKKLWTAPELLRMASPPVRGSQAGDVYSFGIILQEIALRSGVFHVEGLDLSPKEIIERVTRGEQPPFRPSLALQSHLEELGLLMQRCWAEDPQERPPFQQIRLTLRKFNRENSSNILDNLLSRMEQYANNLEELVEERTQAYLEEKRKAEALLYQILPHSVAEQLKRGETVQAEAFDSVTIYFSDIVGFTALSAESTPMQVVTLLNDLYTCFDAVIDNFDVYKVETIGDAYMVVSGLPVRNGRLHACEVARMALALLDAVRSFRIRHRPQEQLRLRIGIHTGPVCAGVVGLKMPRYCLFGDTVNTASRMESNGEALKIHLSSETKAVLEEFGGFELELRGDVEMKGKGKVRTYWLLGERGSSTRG
[8] abbreviates: measured here: PEO1 parental Z-AUC.

Inconclusive results are not listed. Calls of active or inactive are those of the source. Unless noted, calls come from the whole dose curve; as a rule, active = well fitted curve in the direction sought with a large enough effect; inconclusive = small, poorly fitted or top-dose-only effect, or another doubt; inactive = no such curve, though single readings can be large; an effect the other way counts as inactive or inconclusive.

Sequence of Phospholipid hydroperoxide glutathione peroxidase GPX4 (Homo sapiens) (P36969 whole entry, looked up): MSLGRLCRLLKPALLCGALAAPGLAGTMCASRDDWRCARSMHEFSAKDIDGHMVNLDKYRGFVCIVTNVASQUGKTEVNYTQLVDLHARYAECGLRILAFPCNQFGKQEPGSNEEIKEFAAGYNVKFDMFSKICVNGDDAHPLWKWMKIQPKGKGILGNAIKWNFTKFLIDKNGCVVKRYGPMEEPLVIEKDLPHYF

In the case of `N#Cc1c2nc3ccccc3nc2n2ccc(NC(=O)c3cccs3)cc12`, the Potency was 20600 nM (active) in test [1], 1160 nM (active) in test [2] and 1160 nM (active) in test [3]. Besides, the Potency result in test [4] is “inactive”.
For the compound `O=c1cc(-c2ccc(O)cc2)oc2cc(OC3OC(CO)C(O)C(O)C3O)c(C3OC(CO)C(O)C(O)C3O)c(O)c12` (configuration not stated), the Potency entry in test [1], in test [2] and in test [4] was “inactive” throughout.
On to `COc1c(-c2ccc3cc(NS(C)(=O)=O)ccc3c2)cc(-n2ccc(=O)[nH]c2=O)cc1C(C)(C)C`, for which the Potency result in test [1] and in test [4] was “inactive” in each case. In addition, in test [5], the Potency is 3980 nM (active).
For the compound `COC(=O)C#Cc1ccc([N+](=O)[O-])cc1`, the Potency in test [1] is 18400 nM (active); in test [2], 4610 nM (active); in test [3], 4110 nM (active). The Potency result in test [4] was “inactive”.
Regarding `CCOC(=O)N1CCN(C(=O)Cn2sc3nc(C)cc(C)c3c2=O)CC1`, the Potency result in test [1] and in test [4] was “inactive” throughout.
Take `Cc1cc(Nc2cc(C)c(C#N)c(NC(C)CCCC(C)(C)O)n2)n[nH]1` (configuration not stated): the Potency in test [1] is 1300 nM (active); in test [2], 1030 nM (active). In test [4], the Potency result is “inactive”.
Regarding `Cc1ccc(NC(=O)Nc2nnc(Sc3ncnc4cc(OCCCN5CCOCC5)ccc34)s2)cc1`, the Potency entry in test [1] and in test [4] was “inactive” throughout. In addition, the results for the Potency in test [2] and in test [3] were 3660 nM (active) and 5170 nM (active), respectively. For the same compound, the Z-AUC in test [6] was -0.628 (inactive); in test [6] (setting [8]), 0.369; in test [6] (measured here: PEO4 Z-AUC), 0.158.
Take `COC[C@H](C)Oc1cc(O[C@@H](C)Cc2ccccc2)cc(C(=O)Nc2ccc(C(=O)O)cn2)c1`: the Potency entry in test [1], in test [2] and in test [4] was “inactive” throughout.
Turning to `CNC(=O)c1ccc(-c2cnc3cnc(C(=O)N(C)c4ccc(Cl)cc4)cn23)cc1`, the Potency entry in test [1] and in test [4] was “inactive” throughout.
Take `CN[C@@H]1C[C@H]2O[C@@](C)([C@@H]1OC)n1c3ccccc3c3c4c(c5c6ccccc6n2c5c31)C(=O)N[C@H]4O`: the Potency is 841 nM (active) in test [1], 21.5 nM (active) in test [2] and 30.3 nM (active) in test [3]. The outcome in test [4] was “inactive [at 9.52 µM]”. Moreover, the figures for the Z-AUC in test [6], in test [6] (setting [8]) and in test [6] (measured here: PEO4 Z-AUC) were -0.878 (inactive), -0.367 and -0.638, respectively.
With `C[C@@H]1C[C@H]2[C@@H](Cc3ccccc3)C(=O)N3[C@@H](C[C@@H](C)[C@@H]3c3ccccc3)[C@@H](Cc3ccccc3)C(=O)N2[C@H]1c1ccccc1`, in test [7], the Potency entry was “inactive”.
On the same count and under the same terms, the same measure for `COC(=O)C1=C(C(=O)OC)[C@@H]2N(Cc3ccccc3)c3ccccc3[C@@]23C[C@@H](CO)N=C3N1`: “inactive”; for `COC(=O)C1=C(C)N(Cc2ccccc2)C(=NCC2CC2)NC1c1ccccc1` (configuration not stated): “inactive”.
Turning to `CC(CCN1CCCc2nc(C)c(C)cc21)=NO[C@@H](C)CN1CCCCc2nc(C)c(C)cc21`, the Potency entry in test [7] was “inactive”.
For the compound `COC[C@@H](O)[C@H]1OCc2ccccc2[C@@H]1C=Cc1ccccc1`, the Potency result in test [7] is “inactive”.
Regarding `FC(F)(F)c1cc(NC(=S)Nc2ccc3cc4ccccc4cc3c2)cc(C(F)(F)F)c1`, in test [7], the Potency result was “inactive”.
`CC(CCN1CCCc2nc(C)c(C)cc21)=NO[C@H](C)CN1CCCc2nc(C)c(C)cc21`: the Potency entry in test [7] was “inactive”.
The same measure, in the same setting: the same measure for `CCC(C)CN1C(=O)NC(CCc2ccccc2)C(C(C)=O)=C1C` (configuration not stated): “inactive”; for `COc1cccc([C@H]2Oc3ccc(OC)cc3C(=NO[C@@H](C)CN3CCCCc4nc(C)c(C)cc43)[C@H]2O)c1`: “inactive”; for `Cc1ccccc1Nc1oc(-c2ccccc2)nc1-c1ccccc1F`: “inactive”.
In the case of `CCc1cc2c(nc1CC)CCN(CCC(C)=NOC[C@@H](C)[C@H](OCc1ccccc1)C(C)C)C2`, in test [7], the Potency result was “inactive”.
As to `CN1c2ccccc2[C@@]2(O)C(=O)[C@@]1(C)[C@H]1Cc3ccccc3[C@H]12`, in test [7], the Potency entry was “inactive”.
The same measure, in the same setting: under `O=C(N[C@H](c1cccc(Br)c1)[C@@H]1CCCC=C1c1ccccc1)C(F)(F)F` stands “inactive”; under `Brc1ccc2c(c1)c1cc(Br)ccc1n2CC1CO1` (configuration not stated), “inactive”.
